# Measured values published in PubChem BioAssay (NCATS).
# Inconclusive results are not listed. The source made the active and inactive calls. Calls follow the shape of the dose curve; as a rule, active = well fitted curve in the direction sought with a large enough effect in the signal ratio; inconclusive = small, poorly fitted or top-dose-only effect, or effect the other way, or a change in a side signal; inactive = no such curve, though single readings can be large or run the other way; the % refers to the signal ratio.
# Experiment: Validation of Assay for Modulators of Lamin A Splicing (AID 1459);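 also: cells exposed to compound for two days before reading; ratio rise marks activators and ratio drop marks inhibitors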
# Settings: Lamin A splicing dual RFP/GFP fluorescence reporter; series mostly up to 9.22 µM
# Description: Hutchinson-Gilford Progeria Syndrome (HGPS) is a pediatric premature aging disease caused by a spontaneous mutation in the lamin A/C (LMNA) gene. The mutation activates a cryptic splice site in the LMNA pre-mRNA which results in production of a pre-lamin A protein that cannot be processed properly. The mutant protein accumulates in the nucleus and negatively affects numerous cellular functions. Correction of the splicing defect in HGPS patient cells using a targeted oligonucleotide (exo11) leads to reversal of the cellular disease phenotypes. To identify small molecule modulators of aberrant LMNA splicing, a homogenous assay was constructed in HeLa cells that used a GFP containing minigene to report on correction of aberrant splicing in lamin A and a RFP (DsRed2) to report on cell viability, uniformity and nonspecific effects on the assay signal. This assay was adapted to laser-scanning microplate cytometry (Acumen, TTP Labtech) where miniaturization of the assay to a 1,536-well plate format was possible.
# Bowen, W. P.; Wylie, P. G. Application of Laser-Scanning Fluorescence Microplate Cytometry in High Content Screening. Assay Drug Dev Technol 2006;4:209-221.
# Scaffidi P, Misteli T. Reversal of the cellular phenotype in the premature aging disease Hutchinson-Gilford progeria syndrome. Nat. Med. 2005;11:440-445.
# NCGC Assay Protocol Summary:
# Reagents/Controls: Stable clones expressing DsRed2 and lamin A-EGFP were generated by Cell and Molecular Technologies in S3 HeLa cells.
# HeLa cells were prepared for the assay when they were 70-90% confluent. The cells were counted and resuspended in Opti-MEM I (no phenol red; Gibco), 2% FBS, 1% penicillin/ streptomycin (Gibco) at concentration of 120 cells/uL concentration. The suspension was passed through a Falcon basket filter with pore size 40um (Beckton Dickson).
# Control titrations: column […] 1536-well plate contained a sixteen point titration (1:2 dilutions) in duplicate of ancitabine (Sigma: A8598) beginning at 40 uM final concentration. Column 2 contained a sixteen point titration (1:2 dilutions) of cycloheximide beginning at 1.4 mM final concentration. Column 3 contained ancitabine at 40 uM and column 4 contained was the vehicle control (0.5% DMSO final concentration).
# 5 uL of HeLa cells were plated in Aurora LoBase black clear bottom (cyclic-olefin polymer) 1536-well plates at a final density of 600 cells/well. Controls and library compounds were added with a 1536-well pin array using the Kalypsys pin-tool. The plates were then incubated for 48 hrs in a cell-culture incubator (37 °C; 5% CO2, 98% humidity). Following incubation the plates were read on the Acumen Explorer using the 488 nm laser. Data was collected on objects between 10 and 100 um in size. Cell objects were defined by a 15 um width x 10 um depth filter. The ratio of the total object intensity in PMT1 (500-530 nm emission; GFP) over PMT3 (575-640 nm emission; RFP) was calculated for analysis.
# Keywords: NIH Roadmap, MLSCN, MLI, MLSMR, qHTS, NCGC, lamin A, Progeria, RNA splicing.
row,SMILES,outcome
1,CN1C[C@H](C(=O)N[C@]2(C)O[C@@]3(O)C4CCCN4C(=O)[C@H](Cc4ccccc4)N3C2=O)C[C@@H]2c3cccc4[nH]cc(c34)C[C@H]21 (stereo not given in full),inactive
2,CC(O)[C@@H](O)[C@H]1CNc2nc(N)[nH]c(=O)c2N1 (stereo not given in full),inactive
3,CCCCCCCCCCCCCCC/C=C/[C@@H](O)[C@H](NC(=O)CCCCCCCCCCCCC)OC (tested in a mixture with another compound),inactive
4,C[C@H]1CC2[C@@H]3CCC4=CC(=O)C=C[C@]4(C)[C@@]3(F)[C@@H](O)C[C@]2(C)[C@@]1(O)C(=O)CO (stereo not given in full),inactive
5,NCC1OC(O[C@@H]2[C@H](O)[C@@H](OC3C(O)C(N)CC(N)C3OC3OC(CO)C(O)C(O)C3N)O[C@@H]2CO)C(N)C(O)C1O (stereo not given in full),inactive
6,Nc1ncnc2c1ncn2[C@@H]1O[C@H](CO)[C@H](O)[C@H]1O,inactive
7,CN1CCc2cc(Cl)c(O)cc2C(c2ccccc2)C1 (stereo not given),inactive
8,NC(=S)NCCCC(N)C(=O)O (stereo not given),inactive
9,CSc1nc(N)c2ncn([C@@H]3O[C@H](COP(=O)(O)OP(=O)(O)OP(=O)(O)O)[C@H](O)[C@H]3O)c2n1,inactive
10,C[C@]12CCC(=O)C=C1CC[C@@H]1C2[C@@H](O)C[C@@]2(C)[C@H]1CC[C@]2(O)C(=O)CO (stereo not given in full),inactive
11,COc1c2c(nc3ccccc13)OC(C(C)(O)CO)C2 (stereo not given),inactive
12,CC(C)CN(C)c1nc(N)c(C(=O)N=C(N)N)nc1Cl,inactive
13,CC(=O)[C@@]1(O)CC[C@H]2C3CCC4=CC(=O)CC[C@]4(C)C3CC[C@@]21C (stereo not given in full),inactive
14,CC(C)C[C@H]1C(=O)N2CCCC2[C@]2(O)O[C@](NC(=O)[C@@H]3C=C4c5cccc6[nH]c(Br)c(c56)C[C@H]4N(C)C3)(C(C)C)C(=O)N12 (stereo not given in full),inactive
15,CC(C)(C)[C@]1(O)CCN2CC3c4ccccc4CCc4cccc(c43)[C@@H]2C1 (stereo not given in full),inactive
16,CCCCC#Cc1nc(N)c2ncn([C@@H]3O[C@H](C(=O)NCC)[C@@H](O)[C@H]3O)c2n1,inactive
17,CN1C2CCC1CC(NC(=O)c1nn(C)c3ccccc13)C2 (stereo not given),inactive
18,CC(N)=NCCCC(N)C(=O)O (stereo not given),inactive
19,NC(=S)c1ccc[n+]([C@@H]2O[C@@H](COP(=O)([O-])OP(=O)(O)OC[C@H]3O[C@@H](n4cnc5c(N)ncnc54)[C@H](OP(=O)(O)O)[C@H]3O)C(O)C2O)c1 (stereo not given in full),inactive
20,CCCC(=O)NCCc1c2n(c3ccc(OC)cc13)Cc1ccccc1-2,inactive

row,SMILES,outcome
1,OC[C@H]1O[C@@H](n2cnc3c(NCCc4ccccc4)ncnc32)[C@H](O)[C@H]1O,inactive
2,NCCCCNS(=O)(=O)c1cccc2c(Cl)cccc12,inactive
3,CN(C)C1C(=O)C(C(N)=O)=C(O)[C@@]2(O)C(=O)C3=C(O)c4c(O)ccc(Cl)c4[C@@H](O)C3C[C@@H]12 (stereo not given in full),inactive
4,COc1ccc(CCNC[C@@H](O)c2ccc(O)cc2)cc1OC,inactive
5,NC(=O)C1=CN(C2OC(COP(=O)(O)OP(=O)(O)OC[C@H]3O[C@@H](n4cnc5c(N)ncnc54)[C@H](OP(=O)(O)O)[C@H]3O)C(O)C2O)C=CC1 (stereo not given in full),inactive
6,C[C@H](Cc1ccccc1)Nc1ncnc2c1ncn2[C@@H]1O[C@H](CO)[C@H](O)[C@H]1O,inactive
7,CC(=O)NCCc1ccc(O)c(O)c1,inactive
8,Nc1nc(Nc2ccccc2)nc2c1ncn2[C@@H]1O[C@H](CO)[C@H](O)[C@H]1O,inactive
9,OC[C@H]1O[C@@H](n2cnc3c(NC4CCCC4)ncnc32)[C@H](O)[C@H]1O,inactive
10,N[C@H](Cc1ccc(O)c(O)c1)C(=O)O,inactive
11,CN(CCOc1ccc(C[C@H](Nc2ccccc2C(=O)c2ccccc2)C(=O)O)cc1)c1ccccn1,inactive
12,O=C(Cc1ccc(Cl)c(Cl)c1)OCCN1CCCC1,inactive
13,Nc1nc2c(nc(Br)n2C2O[C@H]3COP(=O)(O)O[C@@H]3C2O)c(=O)[nH]1 (stereo not given in full),inactive
14,CSc1nc(N)c2ncn([C@@H]3O[C@H](COP(=O)(O)OP(=O)(O)O)[C@H](O)[C@H]3O)c2n1,inactive
15,OC[C@H]1O[C@@H](n2cnc3c(N[C@H]4CC5CCC4C5)ncnc32)[C@H](O)[C@@H]1O (stereo not given in full),inactive
16,N.N.N.N.N.N.N.N.N.N.N.N.N.N.O.O.[Cl-].[Cl-].[Cl-].[Cl-].[Cl-].[Cl-].[Ru].[Ru].[Ru],inactive
17,NCCNC(=O)c1ccc(Cl)cc1,inactive
18,CN=C(N)NCCCC(N)C(=O)O (stereo not given),inactive
19,Nc1nc(SCc2ccc([N+](=O)[O-])cc2)c2ncn([C@@H]3O[C@H](CO)[C@H](O)[C@H]3O)c2n1,inactive
20,CCSC(N)=Nc1ccc(C(F)(F)F)cc1,inactive
